Source: the supplement of paper PMC10849652
The full data set covers some 8,800 targets. This sample favours those with a hit. About 0.5% of all pairs of compound and target were hits. Unmarked numbers belong to inactive results.

Experiments:
Assay in all cases: log2 fold change, soluble protein after heating vs DMSO (PISA); higher = thermal stabilisation; K562 lysate, 10 uM; active = over 0.2 and 3.5 SD of the protein, either way, in both replicates (recomputed)
Tubastatin A = compound: CN1CCc2c(c3ccccc3n2Cc2ccc(C(=O)NO)cc2)C1 [Tubastatin A]
Summary of the method: (§1)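 Following dounce homogenisation of K562 pellets in PBS pH 7.4 with 1 mM MgCl2, crude extract at 1 mg/mL protein was incubated for 30 min with 10 μM compound. Aliquots were then heated for 3 min over 48°C-58°C and pooled, NP-40 was added to 0.5% at 4°C, and soluble protein was recovered as the supernatant at 21,000xg for 90 min. Channel-sum-equalised TMTpro 16plex LC-MS/MS quantified this protein. Each value, from duplicates, is a log-two fold change in thermal stability relative to solvent controls.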

[1] = compound: CNC(=O)C1=CC=CC=C1NC2=NC(=NC=C2Cl)NC3=C(C=C(C=C3)N4CCOCC4)OC
Summary of the method: as §1

[2] = compound: CNc1nc(-c2ccc3c(N)n[nH]c3c2)cc(N2C[C@@H](C(=O)NC3CCCCC3)CC[C@H]2C)n1
Summary of the method: as §1

encorafenib = compound: COC(=O)N[C@@H](C)CNc1nccc(-c2cn(C(C)C)nc2-c2cc(Cl)cc(NS(C)(=O)=O)c2F)n1 [encorafenib]
Summary of the method: as §1

[3] = compound: COC(=O)[C@H](CCSC)NC(=O)C1=C(C=C(C=C1)NC[C@H](CS)N)C2=CC=CC=C2
Summary of the method: as §1

alisertib = compound: COc1cc(Nc2ncc3c(n2)-c2ccc(Cl)cc2C(c2c(F)cccc2OC)=NC3)ccc1C(=O)O [alisertib]
Summary of the method: as §1

[4] = compound: COc1cc2nc(-c3cc(F)ccc3O)nc(N[C@@H]3CNC[C@H]3C(C)(C)O)c2cc1OC
Summary of the method: as §1

gefitinib = compound: COc1cc2ncnc(Nc3ccc(F)c(Cl)c3)c2cc1OCCCN1CCOCC1 [gefitinib]
Summary of the method: as §1

alvocidib = compound: CN1CC[C@H](c2c(O)cc(O)c3c(=O)cc(-c4ccccc4Cl)oc23)[C@H](O)C1 [alvocidib]
Summary of the method: as §1

defactinib = compound: CNC(=O)c1ccc(Nc2ncc(C(F)(F)F)c(NCc3nccnc3N(C)S(C)(=O)=O)n2)cc1 [defactinib]
Summary of the method: as §1

Sequence of UniProt Q9H5L6 (Q9H5L6 whole entry, looked up): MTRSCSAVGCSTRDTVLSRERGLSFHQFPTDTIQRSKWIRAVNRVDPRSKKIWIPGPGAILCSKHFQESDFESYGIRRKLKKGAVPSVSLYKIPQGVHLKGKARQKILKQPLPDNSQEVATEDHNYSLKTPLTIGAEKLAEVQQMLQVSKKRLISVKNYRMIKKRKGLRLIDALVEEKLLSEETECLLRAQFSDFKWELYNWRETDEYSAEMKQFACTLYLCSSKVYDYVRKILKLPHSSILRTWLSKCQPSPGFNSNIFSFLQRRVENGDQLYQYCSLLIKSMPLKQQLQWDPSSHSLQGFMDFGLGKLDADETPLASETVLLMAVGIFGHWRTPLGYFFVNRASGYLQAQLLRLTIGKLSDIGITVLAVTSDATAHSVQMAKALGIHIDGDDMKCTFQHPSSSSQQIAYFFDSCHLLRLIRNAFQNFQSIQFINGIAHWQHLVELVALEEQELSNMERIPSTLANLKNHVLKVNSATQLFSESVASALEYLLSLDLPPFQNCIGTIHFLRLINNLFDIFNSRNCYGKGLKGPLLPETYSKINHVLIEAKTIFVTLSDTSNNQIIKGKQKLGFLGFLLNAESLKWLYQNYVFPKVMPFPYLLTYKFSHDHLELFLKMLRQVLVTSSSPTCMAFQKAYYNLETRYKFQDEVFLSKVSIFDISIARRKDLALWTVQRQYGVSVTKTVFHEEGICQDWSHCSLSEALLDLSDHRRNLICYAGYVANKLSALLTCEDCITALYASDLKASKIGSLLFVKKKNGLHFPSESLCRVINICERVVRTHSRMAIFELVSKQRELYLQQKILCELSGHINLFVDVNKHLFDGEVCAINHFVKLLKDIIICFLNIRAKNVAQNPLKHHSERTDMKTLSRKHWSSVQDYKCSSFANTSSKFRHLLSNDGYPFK
Sequence of UniProt P0C1Z6 (P0C1Z6 whole entry, looked up): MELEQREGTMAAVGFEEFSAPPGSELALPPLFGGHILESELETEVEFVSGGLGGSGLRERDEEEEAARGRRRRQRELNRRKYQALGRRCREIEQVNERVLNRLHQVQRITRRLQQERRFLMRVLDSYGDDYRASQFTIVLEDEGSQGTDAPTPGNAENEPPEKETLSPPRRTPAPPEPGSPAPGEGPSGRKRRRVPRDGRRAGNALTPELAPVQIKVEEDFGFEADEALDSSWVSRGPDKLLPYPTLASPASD
Sequence of UniProt P62328 (P62328 whole entry, looked up): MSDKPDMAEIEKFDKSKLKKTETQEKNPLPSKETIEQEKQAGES
Sequence of UniProt P42680 (P42680 whole entry, looked up): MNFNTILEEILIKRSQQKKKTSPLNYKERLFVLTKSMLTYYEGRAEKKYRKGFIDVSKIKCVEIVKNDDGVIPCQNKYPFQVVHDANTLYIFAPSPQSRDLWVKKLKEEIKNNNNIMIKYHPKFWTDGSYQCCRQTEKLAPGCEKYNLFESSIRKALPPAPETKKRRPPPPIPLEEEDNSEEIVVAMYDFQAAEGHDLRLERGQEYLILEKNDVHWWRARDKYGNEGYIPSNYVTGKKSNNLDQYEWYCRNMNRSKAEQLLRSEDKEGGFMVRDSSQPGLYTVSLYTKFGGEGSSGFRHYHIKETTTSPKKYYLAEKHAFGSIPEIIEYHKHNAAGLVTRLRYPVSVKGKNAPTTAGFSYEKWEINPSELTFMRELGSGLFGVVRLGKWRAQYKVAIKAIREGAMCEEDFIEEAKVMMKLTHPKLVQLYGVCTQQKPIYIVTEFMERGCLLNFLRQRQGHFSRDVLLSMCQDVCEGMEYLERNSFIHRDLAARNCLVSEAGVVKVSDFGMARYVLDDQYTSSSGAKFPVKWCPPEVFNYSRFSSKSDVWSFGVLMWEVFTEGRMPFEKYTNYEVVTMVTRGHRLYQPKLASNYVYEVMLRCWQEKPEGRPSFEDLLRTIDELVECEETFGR
Sequence of UniProt Q86SX3 (Q86SX3 whole entry, looked up): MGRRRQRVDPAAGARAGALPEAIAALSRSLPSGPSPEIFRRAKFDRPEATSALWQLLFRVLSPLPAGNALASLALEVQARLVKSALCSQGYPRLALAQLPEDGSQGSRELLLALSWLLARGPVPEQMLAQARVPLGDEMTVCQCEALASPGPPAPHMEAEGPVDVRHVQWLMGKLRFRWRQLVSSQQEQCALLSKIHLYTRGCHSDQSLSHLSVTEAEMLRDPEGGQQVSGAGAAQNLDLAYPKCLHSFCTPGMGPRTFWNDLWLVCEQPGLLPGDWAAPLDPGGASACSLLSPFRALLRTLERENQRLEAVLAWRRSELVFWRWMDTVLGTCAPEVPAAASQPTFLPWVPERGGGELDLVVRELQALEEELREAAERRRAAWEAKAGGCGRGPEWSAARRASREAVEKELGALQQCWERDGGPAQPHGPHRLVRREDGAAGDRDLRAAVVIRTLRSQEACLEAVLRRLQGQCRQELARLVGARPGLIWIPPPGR

Target	log2 fold change (Tubastatin A)	log2 fold change [1]	log2 fold change [2]	log2 fold change (encorafenib)	log2 fold change [3]	log2 fold change (alisertib)	log2 fold change [4]	log2 fold change (gefitinib)	log2 fold change (alvocidib)	log2 fold change (defactinib)
TEDC1 (UniProt Q86SX3)	-0.254	0.038	0.051	0.094	0.047	-0.019	-0.008	0.047	–	–
TMSB4X (UniProt P62328)	0.102	-0.045	–	0.043	-0.055	-0.143	0.063	-0.001	0.401	–
THAP9 (UniProt Q9H5L6)	0.053	–	0.476	-0.009	0.085	–	0.179	–	-0.249	-0.067
TFPT (UniProt P0C1Z6)	–	-0.041	0.381 (active)	–	–	–	0.027	–	–	–
TEC (UniProt P42680)	–	–	–	-0.044	-0.036	-0.086	-0.028	-0.027	–	0.07
